# Measurements published in PubChem BioAssay (EPA / NIEHS).
# Results filed as inconclusive are left out. Active and inactive are the calls of the source. The calls were made as follows, unless noted: active = hit-call score of the fitted dose curve at least 0.9, where 1 is the maximum; inconclusive = response in the unintended direction; inactive = score below 0.9.
# What was measured:
# [1] = target: human RAR-related Orphan Receptor gamma (RORg), RORC (gene 6097) (UniProt P51449); assay: ATG_RORg_TRANS: Attagene TRANS-FACTORIAL HepG2 Assay for human RAR-related Orphan Receptor gamma (RORg) (AID 2283011)
# human RAR-related Orphan Receptor gamma (RORg), RORC (gene 6097), sequence (P51449 whole entry, looked up, the tested form may be a part): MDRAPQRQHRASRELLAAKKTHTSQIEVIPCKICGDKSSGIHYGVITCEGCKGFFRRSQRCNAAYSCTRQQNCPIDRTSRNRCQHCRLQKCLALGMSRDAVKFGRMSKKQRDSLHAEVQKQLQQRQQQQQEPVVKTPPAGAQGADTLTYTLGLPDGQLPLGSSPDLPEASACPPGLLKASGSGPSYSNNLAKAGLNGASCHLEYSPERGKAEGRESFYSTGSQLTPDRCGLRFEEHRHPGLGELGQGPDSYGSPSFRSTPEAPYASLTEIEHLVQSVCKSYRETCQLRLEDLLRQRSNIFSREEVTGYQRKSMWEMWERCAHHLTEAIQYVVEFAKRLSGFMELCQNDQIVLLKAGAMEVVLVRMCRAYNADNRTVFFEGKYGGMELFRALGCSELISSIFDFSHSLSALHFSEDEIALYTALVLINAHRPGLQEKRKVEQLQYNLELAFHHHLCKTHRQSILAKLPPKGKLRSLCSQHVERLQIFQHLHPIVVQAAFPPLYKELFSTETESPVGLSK
# How it was run: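 Transient MRTU transfection of HepG2 (TRANS format, exogenous NR-Gal4 chimera). 24 h dosing. Total RNA → oligo(dT) RT → PCR → 6-FAM labelling → HpaI cut → CE. Gain vs DMSO.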
# [2] = target: Retinoic acid receptor RXR-alpha (Homo sapiens) (UniProt P19793); assay: ATG_RXRa_TRANS: Attagene TRANS-FACTORIAL HepG2 Assay for human Retinoid X Receptor alpha (RXRa) (AID 2283012)
# Retinoic acid receptor RXR-alpha (Homo sapiens), sequence (P19793 whole entry, looked up, the tested form may be a part): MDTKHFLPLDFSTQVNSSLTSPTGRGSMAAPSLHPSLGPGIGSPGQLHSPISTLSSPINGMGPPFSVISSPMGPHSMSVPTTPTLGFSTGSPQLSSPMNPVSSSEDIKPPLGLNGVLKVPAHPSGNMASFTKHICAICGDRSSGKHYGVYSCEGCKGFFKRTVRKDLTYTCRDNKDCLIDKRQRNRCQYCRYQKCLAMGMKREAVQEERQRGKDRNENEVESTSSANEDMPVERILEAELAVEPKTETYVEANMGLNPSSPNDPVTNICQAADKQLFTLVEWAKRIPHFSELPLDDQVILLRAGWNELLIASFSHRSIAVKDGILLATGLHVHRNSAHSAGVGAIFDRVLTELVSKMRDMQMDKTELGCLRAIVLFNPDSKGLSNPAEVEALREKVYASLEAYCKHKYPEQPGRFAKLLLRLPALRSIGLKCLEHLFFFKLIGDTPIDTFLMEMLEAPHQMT
# How it was run: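 HepG2 cells transiently transfected with multiplexed GAL4-UAS reporter units and chimeric NR-GAL4 fusions, dosed 24 h. Reporter mRNA measured by RT-PCR, FAM labelling, HpaI digestion and capillary electrophoresis; gain-of-signal fitted relative to DMSO baseline.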
# [3] = target: human Retinoid X Receptor beta (RXRb), RXRB (gene 6257) (UniProt P28702); assay: ATG_RXRb_TRANS: Attagene TRANS-FACTORIAL HepG2 Assay for human Retinoid X Receptor beta (RXRb) (AID 2283013)
# human Retinoid X Receptor beta (RXRb), RXRB (gene 6257), sequence (P28702 whole entry, looked up, the tested form may be a part): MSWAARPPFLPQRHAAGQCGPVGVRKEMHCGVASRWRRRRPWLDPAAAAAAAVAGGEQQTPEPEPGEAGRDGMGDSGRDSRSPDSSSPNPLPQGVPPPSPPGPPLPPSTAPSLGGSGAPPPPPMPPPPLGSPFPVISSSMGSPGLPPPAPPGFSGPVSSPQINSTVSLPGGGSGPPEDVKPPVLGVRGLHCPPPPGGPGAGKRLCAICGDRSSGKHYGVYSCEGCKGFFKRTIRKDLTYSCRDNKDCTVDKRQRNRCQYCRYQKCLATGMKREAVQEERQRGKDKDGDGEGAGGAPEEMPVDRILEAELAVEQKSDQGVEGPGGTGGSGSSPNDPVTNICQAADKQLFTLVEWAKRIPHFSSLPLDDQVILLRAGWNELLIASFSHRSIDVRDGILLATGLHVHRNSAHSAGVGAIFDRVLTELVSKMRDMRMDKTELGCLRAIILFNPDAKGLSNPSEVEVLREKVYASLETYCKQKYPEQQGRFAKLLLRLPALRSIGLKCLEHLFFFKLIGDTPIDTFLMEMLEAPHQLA
# How it was run: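 HepG2 cells transiently transfected with multiplexed reporter units driven by GAL4-UAS and exogenous chimeric NR-Gal4 proteins; treated 24 h. Reporter mRNA measured by RT-PCR, 6-FAM labelling and capillary electrophoresis; gain-of-signal fitted versus DMSO baseline.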
# [4] = target: human Thyroid Receptor alpha (THRa1), THRA (gene 7067) (UniProt P10827); assay: ATG_THRa1_TRANS: Attagene TRANS-FACTORIAL HepG2 Assay for human Thyroid Receptor alpha (THRa1) (AID 2283014)
# human Thyroid Receptor alpha (THRa1), THRA (gene 7067), sequence (P10827 whole entry, looked up, the tested form may be a part): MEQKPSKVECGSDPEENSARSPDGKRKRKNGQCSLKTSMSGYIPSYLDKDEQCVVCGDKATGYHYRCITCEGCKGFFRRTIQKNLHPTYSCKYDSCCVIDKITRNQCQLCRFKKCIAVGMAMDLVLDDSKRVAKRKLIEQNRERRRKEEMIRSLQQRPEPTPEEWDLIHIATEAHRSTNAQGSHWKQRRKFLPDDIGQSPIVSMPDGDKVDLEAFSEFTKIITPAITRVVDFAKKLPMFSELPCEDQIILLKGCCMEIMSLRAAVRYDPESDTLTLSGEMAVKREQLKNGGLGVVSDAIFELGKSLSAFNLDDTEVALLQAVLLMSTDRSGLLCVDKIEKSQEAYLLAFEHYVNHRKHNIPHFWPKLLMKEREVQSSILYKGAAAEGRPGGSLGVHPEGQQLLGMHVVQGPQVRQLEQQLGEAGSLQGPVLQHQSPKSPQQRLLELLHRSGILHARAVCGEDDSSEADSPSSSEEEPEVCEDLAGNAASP
# How it was run: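 Transient HepG2 transfection, NR-Gal4 chimera driving GAL4-UAS reporters; 24 h compound exposure; total RNA, oligo(dT) RT, PCR, fluorescent primer extension, capillary electrophoresis. Upward direction vs DMSO control.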
# [5] = read-out: Interleukin-1 alpha (IL1a), IL1A (gene 3552); assay: BSK_BE3C_IL1a: BioMAP Diversity Plus: BE3C Assay for Interleukin-1 alpha (IL1a) Biomarker Activity (AID 2283016; active = hit-call score of the fitted dose curve at least 0.9, where 1 is the maximum; inactive = score below 0.9); conditions: primary human bronchial epithelial cells; actives raise or lower the signal
# How it was run: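 Human primary bronchial epithelial cells (BE3C system) were dosed with compound and IL-1a measured by ELISA 24 h later. Activity was fitted bidirectionally against DMSO baseline; cytotoxicity was tracked in parallel cultures by SRB total-protein staining.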
# [6] = read-out: Monocyte Chemoattractant Protein-1 (MCP1), CCL2 (gene 6347); assay: BSK_3C_MCP1: BioMAP Diversity Plus: 3C Assay for Monocyte Chemoattractant Protein-1 (MCP1) Biomarker Activity (AID 2283017; active = hit-call score of the fitted dose curve at least 0.9, where 1 is the maximum; inactive = score below 0.9); conditions: primary human endothelial cells (HUVEC); actives raise or lower the signal
# How it was run: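 HUVEC, 3C system; 24 h chemical exposure; MCP-1 by ELISA; bidirectional curve fit vs DMSO baseline.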
# [7] = read-out: Monocyte Chemoattractant Protein-1 (MCP1), CCL2 (gene 6347); assay: BSK_4H_MCP1: BioMAP Diversity Plus: 4H Assay for Monocyte Chemoattractant Protein-1 (MCP1) Biomarker Activity (AID 2283018; active = hit-call score of the fitted dose curve at least 0.9, where 1 is the maximum; inactive = score below 0.9); conditions: primary human endothelial cells (HUVEC); actives raise or lower the signal
# How it was run: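 Human umbilical vein endothelial cells (4H system) dosed with chemical; MCP-1 measured by ELISA 24 h after dosing. Bidirectional curve fitting against DMSO negative control as baseline; parallel SRB total-protein staining tracks overt cytotoxicity.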
# [8] = read-out: Human Leukocyte Antigen - DR isotype (HLADR), HLA-DRA (gene 3122); assay: BSK_3C_HLADR: BioMAP Diversity Plus: 3C Assay for Human Leukocyte Antigen - DR isotype (HLADR) Biomarker Activity (AID 2283019; active = hit-call score of the fitted dose curve at least 0.9, where 1 is the maximum; inactive = score below 0.9;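 as to outcome: ELISA of cell-surface HLA-DR on HUVEC 24 h after dosing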); conditions: primary human endothelial cells (HUVEC); actives raise or lower the signal
# How it was run: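 HUVEC, 3C stimulation, 24 h post-dose; HLA-DR by ELISA; bidirectional curve fit vs DMSO baseline; gain or loss of signal scored.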
# [9] = read-out: Interleukin-8 (IL8), CXCL8 (gene 3576); assay: BSK_3C_IL8: BioMAP Diversity Plus: 3C Assay for Interleukin-8 (IL8) Biomarker Activity (AID 2283020; active = hit-call score of the fitted dose curve at least 0.9, where 1 is the maximum; inactive = score below 0.9); conditions: primary human endothelial cells (HUVEC); actives raise or lower the signal
# How it was run: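 Primary human umbilical vein endothelial cells (3C system) were exposed to test chemical for 24 h, then IL-8 was quantified by ELISA. Responses were fitted bidirectionally against DMSO vehicle as baseline.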
# [10] = target: human Vitamin D Receptor (VDR), VDR (gene 7421) (UniProt P11473); assay: ATG_VDR_TRANS: Attagene TRANS-FACTORIAL HepG2 Assay for human Vitamin D Receptor (VDR) (AID 2283022)
# human Vitamin D Receptor (VDR), VDR (gene 7421), sequence (P11473 whole entry, looked up, the tested form may be a part): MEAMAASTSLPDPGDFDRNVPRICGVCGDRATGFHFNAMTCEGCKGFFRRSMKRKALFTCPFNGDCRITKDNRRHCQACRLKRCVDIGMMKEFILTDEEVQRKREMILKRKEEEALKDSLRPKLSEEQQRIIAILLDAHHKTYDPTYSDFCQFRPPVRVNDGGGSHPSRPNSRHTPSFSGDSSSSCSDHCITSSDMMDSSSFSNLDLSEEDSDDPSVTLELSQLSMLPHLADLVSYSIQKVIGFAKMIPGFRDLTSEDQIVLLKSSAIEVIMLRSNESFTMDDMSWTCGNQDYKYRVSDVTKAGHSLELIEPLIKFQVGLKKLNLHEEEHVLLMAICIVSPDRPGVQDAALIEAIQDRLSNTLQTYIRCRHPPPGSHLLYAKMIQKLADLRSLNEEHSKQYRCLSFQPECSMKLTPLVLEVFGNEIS
# How it was run: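 RT-PCR/capillary electrophoresis read-out of reporter mRNA induction in transiently transfected HepG2; 24 h dosing; chimeric NR-Gal4 (TRANS format); gain-of-signal fit against DMSO baseline.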
# [11] = BSK_3C_SRB: Viability Assessment in the BioMAP Diversity Plus: 3C Assay (AID 2283023; active = hit-call score of the fitted dose curve at least 0.9, where 1 is the maximum; inactive = score below 0.9;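 also: cells read 24 h after compound dosing; fitted both ways against DMSO so a hit may be signal rise or drop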); conditions: primary human endothelial cells (HUVEC)
# How it was run: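 HUVEC, 24 h post-dose; 10% TCA fix, 0.1% SRB stain, A560 nm. Bidirectional curve fit vs DMSO negative control.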
# [12] = read-out: Matrix Metallopeptidase 1 (MMP1), MMP1 (gene 4312); assay: BSK_BE3C_MMP1: BioMAP Diversity Plus: BE3C Assay for Matrix Metallopeptidase 1 (MMP1) Biomarker Activity (AID 2283024; active = hit-call score of the fitted dose curve at least 0.9, where 1 is the maximum; inactive = score below 0.9); conditions: primary human bronchial epithelial cells; actives raise or lower the signal
# How it was run: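 Primary human bronchial epithelial cells were dosed with test chemicals, and MMP1 levels were measured by ELISA 24 h later. Data were fitted bidirectionally against DMSO as the negative control and activity baseline.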
# [13] = BSK_3C_Vis: BioMAP Diversity Plus: 3C Assay for Morphology Visualization (AID 2283025; active = hit-call score of the fitted dose curve at least 0.9, where 1 is the maximum; inactive = score below 0.9;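 also: fitted both ways so gain or loss versus DMSO counts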); conditions: primary human endothelial cells (HUVEC)
# How it was run: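 Human umbilical vein endothelial cells in the 3C system were imaged by light microscopy 24 h after chemical dosing to record cell morphology. Activity was fitted bidirectionally against DMSO as negative control and baseline; the endpoint serves as a background control.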
# [14] = read-out: Pselectin, SELP (gene 6403); assay: BSK_4H_Pselectin: BioMAP Diversity Plus: 4H Assay for Pselectin Biomarker Activity (AID 2283026; active = hit-call score of the fitted dose curve at least 0.9, where 1 is the maximum; inactive = score below 0.9); conditions: primary human endothelial cells (HUVEC); actives raise or lower the signal
# How it was run: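 Primary human umbilical vein endothelial cells were exposed to test chemical for 24 h, then cell-surface P-selectin was quantified by ELISA. Activity was fitted bidirectionally against DMSO as negative control and baseline.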
# [15] = BSK_4H_SRB: Viability Assessment in the BioMAP Diversity Plus: 4H Assay (AID 2283027; active = hit-call score of the fitted dose curve at least 0.9, where 1 is the maximum; inactive = score below 0.9;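 also: cells exposed to compound for 24 h before staining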;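 as to AC50: curves fitted both ways versus DMSO so AC50 may be loss or gain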); conditions: primary human endothelial cells (HUVEC)
# How it was run: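 Absorbance at 560 nm of SRB-stained total protein served as the viability read-out in confluent primary human umbilical vein endothelium 24 h after chemical treatment. Curves were fitted bidirectionally against DMSO as negative control.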
# [16] = BSK_BE3C_SRB: Viability Assessment in the BioMAP Diversity Plus: BE3C Assay (AID 2283028; active = hit-call score of the fitted dose curve at least 0.9, where 1 is the maximum; inactive = score below 0.9); conditions: primary human bronchial epithelial cells
# How it was run: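 Primary human bronchial epithelium; chemical dosing, 24 h; 10% TCA fix, 0.1% SRB stain, A560; bidirectional fit vs DMSO baseline.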
# [17] = read-out: Thrombomodulin, THBD (gene 7056); assay: BSK_3C_Thrombomodulin: BioMAP Diversity Plus: 3C Assay for Thrombomodulin Biomarker Activity (AID 2283029; active = hit-call score of the fitted dose curve at least 0.9, where 1 is the maximum; inactive = score below 0.9); conditions: primary human endothelial cells (HUVEC); actives raise or lower the signal
# How it was run: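 Primary human umbilical vein endothelial cells (3C system) were exposed to chemical for 24 h, then thrombomodulin levels were measured by ELISA. Activity was fitted bidirectionally against the DMSO negative control as baseline.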
# [18] = read-out: Urokinase-type plasminogen activator receptor (uPAR), PLAUR (gene 5329); assay: BSK_4H_uPAR: BioMAP Diversity Plus: 4H Assay for Urokinase-type plasminogen activator receptor (uPAR) Biomarker Activity (AID 2283030; active = hit-call score of the fitted dose curve at least 0.9, where 1 is the maximum; inactive = score below 0.9); conditions: primary human endothelial cells (HUVEC); actives raise or lower the signal
# How it was run: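 HUVEC, 24 h post-dose; uPAR by ELISA; bidirectional fit vs DMSO baseline.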
# [19] = read-out: Monokine induced gamma interferon (MIG), CXCL9 (gene 4283); assay: BSK_3C_MIG: BioMAP Diversity Plus: 3C Assay for Monokine induced gamma interferon (MIG) Biomarker Activity (AID 2283021; active = hit-call score of the fitted dose curve at least 0.9, where 1 is the maximum; inactive = score below 0.9); conditions: primary human endothelial cells (HUVEC); actives raise or lower the signal
# How it was run: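 Primary human umbilical vein endothelial cells in the 3C system were exposed to chemical for 24 h, after which MIG was quantified by ELISA. Activity was fitted bidirectionally against DMSO as negative control and baseline.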
compound,measurement,setting,value
CC(O)COCC(C)O (stereo not given),outcome,[1],inactive
same,outcome,[2],inactive
CCC(C)(C)C1CCC(=O)CC1,outcome,[1],inactive
same,outcome,[2],inactive
same,AC50,[3],50.6 µM (active)
C=CCOCC(O)CO (stereo not given),outcome,[1],inactive
same,outcome,[2],inactive
CCOCC(C)O (stereo not given),outcome,[1],inactive
O=C(O)c1cc2ccccc2cc1O,outcome,[1],inactive
same,outcome,[2],inactive
same,outcome,[3],inactive
CC(C)(O)C(=O)c1ccc(OCCO)cc1,outcome,[1],inactive
same,outcome,[2],inactive
C[N+](C)(C)CCO,outcome,[1],inactive
same,outcome,[2],inactive
Cc1cc(O)c(C)c(C)c1O,outcome,[1],inactive
same,outcome,[2],inactive
same,outcome,[3],inactive
CCC(C)C1CCCCC1=O (stereo not given),outcome,[1],inactive
same,outcome,[2],inactive
same,outcome,[3],inactive
same,outcome,[4],inactive
O=C(O)c1ccccc1O,outcome,[1],inactive
same,outcome,[2],inactive
CCC=C(C)C=O,outcome,[1],inactive
same,outcome,[2],inactive
same,AC50,[3],26.6 µM (active)
same,outcome,[4],inactive
CC(O)CNCC(C)O (stereo not given),outcome,[1],inactive
same,outcome,[2],inactive
same,outcome,[3],inactive
N=C1N=C(N)c2ccccc21,outcome,[1],inactive
same,outcome,[2],inactive
same,outcome,[3],inactive
same,outcome,[4],inactive
CC(C)C(=O)OCC=Cc1ccccc1,outcome,[1],inactive
same,outcome,[2],inactive
O=S1(=O)CC=CC1,outcome,[1],inactive
same,outcome,[2],inactive
O=c1cc[nH]cc1,outcome,[1],inactive
same,outcome,[2],inactive
same,outcome,[3],inactive
NC(N)=NC(N)=NCCc1ccccc1,outcome,[1],inactive
CC(C)Cc1ccccc1,outcome,[1],inactive
same,outcome,[2],inactive
same,outcome,[3],inactive
C1CCCNCC1,outcome,[1],inactive
Cc1cccc(O)c1,outcome,[1],inactive
CCCCCCC(O)CCOC(C)=O (stereo not given),outcome,[1],inactive
same,outcome,[2],inactive
same,outcome,[3],inactive
CCCc1ccc(O)cc1,outcome,[1],inactive
same,outcome,[2],inactive
same,outcome,[3],inactive
CNC(=C[N+](=O)[O-])NCCSCc1ccc(CN(C)C)o1,outcome,[1],inactive
same,outcome,[2],inactive
COc1ccccc1O,outcome,[1],inactive
CC12CCC(C1)C(C)(C)C2O (stereo not given),outcome,[1],inactive
same,outcome,[2],inactive
same,outcome,[3],inactive
O=C1Cc2ccccc2C1,outcome,[1],inactive
same,outcome,[2],inactive
same,outcome,[3],inactive
ClCCOCCOCCCl,outcome,[1],inactive
same,outcome,[2],inactive
same,outcome,[3],inactive
same,outcome,[4],inactive
CC(C)(C)c1cc(CCC(=O)OCCSCCOC(=O)CCc2cc(C(C)(C)C)c(O)c(C(C)(C)C)c2)cc(C(C)(C)C)c1O,outcome,[1],inactive
same,outcome,[2],inactive
same,AC50,[3],33.9 µM (active)
same,outcome,[4],inactive
C[C@H](CCC(=O)O)[C@H]1CC[C@H]2[C@@H]3CC[C@@H]4C[C@H](O)CC[C@]4(C)[C@H]3CC[C@]12C,outcome,[1],inactive
same,outcome,[2],inactive
CCCCCCCCOS(=O)(=O)O,outcome,[1],inactive
same,outcome,[2],inactive
same,AC50,[3],100 µM (active)
CC1(C)CC(N)CC(C)(CN)C1 (stereo not given),outcome,[1],inactive
same,outcome,[2],inactive
same,outcome,[3],inactive
CC(=O)c1ccc2ccccc2c1,outcome,[1],inactive
same,outcome,[2],inactive
same,outcome,[3],inactive
same,outcome,[4],inactive
CC(=O)CCC(=O)O,outcome,[1],inactive
same,outcome,[2],inactive
same,outcome,[3],inactive
same,outcome,[4],inactive
CC(=O)OC(C)(C)C,outcome,[1],inactive
same,outcome,[2],inactive
same,outcome,[3],inactive
same,outcome,[4],inactive
COC(=O)c1ccc(C(=O)OC)cc1,outcome,[1],inactive
same,outcome,[2],inactive
same,outcome,[3],inactive
same,outcome,[4],inactive
same,outcome,[5],inactive
same,outcome,[6],inactive
same,outcome,[7],inactive
same,outcome,[8],inactive
same,outcome,[9],inactive
same,outcome,[10],inactive
same,outcome,[11],inactive
same,outcome,[12],inactive
same,outcome,[13],inactive
same,outcome,[14],inactive
same,outcome,[15],inactive
same,outcome,[16],inactive
same,outcome,[17],inactive
same,outcome,[18],inactive
C#C[C@]1(O)CC[C@H]2[C@@H]3CCc4cc(O)ccc4[C@H]3CC[C@@]21C,outcome,[1],inactive
same,outcome,[2],inactive
same,outcome,[3],inactive
same,outcome,[4],inactive
same,outcome,[5],inactive
same,AC50,[6],7.15 µM (active)
same,outcome,[7],inactive
same,AC50,[8],6.67 µM (active)
same,AC50,[9],5.33 µM (active)
same,AC50,[11],6.09 µM (active)
same,outcome,[12],inactive
same,AC50,[13],9.8 µM (active)
same,outcome,[14],inactive
same,AC50,[15],3.99 µM (active)
same,outcome,[16],inactive
same,outcome,[17],inactive
same,AC50,[18],3.93 µM (active)
[Cu+],outcome,[1],inactive
same,outcome,[2],inactive
same,outcome,[4],inactive
CC(=O)CCC=C(C)CCC=C(C)C,outcome,[1],inactive
same,outcome,[2],inactive
same,outcome,[3],inactive
same,outcome,[5],inactive
same,outcome,[6],inactive
same,outcome,[7],inactive
same,outcome,[8],inactive
same,outcome,[9],inactive
same,outcome,[19],inactive
same,outcome,[11],inactive
same,outcome,[12],inactive
same,outcome,[13],inactive
same,outcome,[14],inactive
same,outcome,[15],inactive
same,outcome,[16],inactive
same,outcome,[17],inactive
same,outcome,[18],inactive
CC(C)COC(=O)c1ccccc1O,outcome,[1],inactive
same,outcome,[2],inactive
same,outcome,[3],inactive
same,outcome,[10],inactive
